Measurements: the supplement of paper PMC12067093, “Discovery and optimisation of a covalent ligand for TRIM25 and its application to targeted protein ubiquitination” (Chemical Science, 2025)
Of roughly 21,000 targets only a part is listed; those with the largest changes were picked by preference.

Compound: Cc1cc(ccc1-c1ccccc1)C(=O)N1CCCN(CC1)C(=O)CCl [compound 10]
Assay: probe-labelled cysteine peptide fold change vs DMSO (competition) (log2 fold change); higher = less target engagement (more negative = stronger competition)
Conditions: THP-1, incubation time: 4 h
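Also: competitive profiling in live THP-1 cells: cysteine peptides tagged with an iodoacetamide desthiobiotin (IA-DTB) probe, intensity after compound treatment relative to DMSO-treated cells.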

Chain of UniProt Q8IZL8 (Q8IZL8 whole entry, looked up): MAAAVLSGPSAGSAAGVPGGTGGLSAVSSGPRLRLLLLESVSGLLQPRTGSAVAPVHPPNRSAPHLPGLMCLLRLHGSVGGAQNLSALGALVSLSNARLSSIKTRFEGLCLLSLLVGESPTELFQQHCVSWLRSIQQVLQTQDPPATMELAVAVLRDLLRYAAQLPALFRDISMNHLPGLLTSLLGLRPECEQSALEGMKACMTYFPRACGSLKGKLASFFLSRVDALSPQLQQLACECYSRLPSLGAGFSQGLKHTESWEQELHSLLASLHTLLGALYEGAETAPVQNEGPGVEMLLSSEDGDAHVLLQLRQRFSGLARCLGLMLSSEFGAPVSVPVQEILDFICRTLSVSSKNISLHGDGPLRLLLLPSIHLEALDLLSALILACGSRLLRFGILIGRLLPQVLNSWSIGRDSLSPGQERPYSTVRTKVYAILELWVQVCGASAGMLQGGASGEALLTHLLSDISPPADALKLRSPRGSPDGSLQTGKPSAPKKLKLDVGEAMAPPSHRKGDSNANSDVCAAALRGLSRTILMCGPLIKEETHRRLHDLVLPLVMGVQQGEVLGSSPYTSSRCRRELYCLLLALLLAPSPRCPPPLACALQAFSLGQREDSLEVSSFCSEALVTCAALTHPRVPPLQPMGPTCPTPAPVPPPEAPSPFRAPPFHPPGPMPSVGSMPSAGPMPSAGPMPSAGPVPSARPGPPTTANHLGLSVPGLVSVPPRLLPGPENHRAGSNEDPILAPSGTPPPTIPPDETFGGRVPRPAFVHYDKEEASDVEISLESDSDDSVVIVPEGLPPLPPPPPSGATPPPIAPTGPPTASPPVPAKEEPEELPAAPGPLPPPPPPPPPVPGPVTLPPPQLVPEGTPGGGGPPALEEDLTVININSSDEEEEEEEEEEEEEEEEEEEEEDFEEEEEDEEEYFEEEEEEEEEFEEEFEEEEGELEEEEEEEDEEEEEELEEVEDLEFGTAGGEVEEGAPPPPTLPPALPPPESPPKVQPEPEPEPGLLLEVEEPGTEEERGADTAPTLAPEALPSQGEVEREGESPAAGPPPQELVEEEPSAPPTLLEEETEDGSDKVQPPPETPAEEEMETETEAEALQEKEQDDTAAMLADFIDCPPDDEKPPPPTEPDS
Chain of UniProt Q8WXW3 (Q8WXW3 whole entry, looked up): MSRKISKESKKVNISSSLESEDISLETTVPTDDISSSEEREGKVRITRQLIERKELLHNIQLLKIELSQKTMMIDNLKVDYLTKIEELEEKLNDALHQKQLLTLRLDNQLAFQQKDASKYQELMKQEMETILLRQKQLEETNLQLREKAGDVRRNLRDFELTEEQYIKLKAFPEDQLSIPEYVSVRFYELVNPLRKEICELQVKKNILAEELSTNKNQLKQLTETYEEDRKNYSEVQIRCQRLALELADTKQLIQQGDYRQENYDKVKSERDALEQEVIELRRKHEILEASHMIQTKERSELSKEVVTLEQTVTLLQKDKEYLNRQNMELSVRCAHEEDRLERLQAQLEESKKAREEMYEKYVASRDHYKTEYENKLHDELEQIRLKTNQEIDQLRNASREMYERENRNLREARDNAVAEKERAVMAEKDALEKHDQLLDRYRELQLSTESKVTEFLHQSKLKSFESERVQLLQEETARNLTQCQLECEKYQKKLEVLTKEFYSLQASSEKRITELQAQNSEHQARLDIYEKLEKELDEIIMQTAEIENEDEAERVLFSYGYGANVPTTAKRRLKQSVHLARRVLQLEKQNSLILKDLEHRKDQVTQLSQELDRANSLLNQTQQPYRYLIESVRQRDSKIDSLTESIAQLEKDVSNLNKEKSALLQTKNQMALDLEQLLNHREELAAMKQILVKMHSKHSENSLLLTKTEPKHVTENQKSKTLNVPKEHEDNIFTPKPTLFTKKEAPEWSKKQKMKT
Chain of UniProt Q13608 (Q13608 whole entry, looked up): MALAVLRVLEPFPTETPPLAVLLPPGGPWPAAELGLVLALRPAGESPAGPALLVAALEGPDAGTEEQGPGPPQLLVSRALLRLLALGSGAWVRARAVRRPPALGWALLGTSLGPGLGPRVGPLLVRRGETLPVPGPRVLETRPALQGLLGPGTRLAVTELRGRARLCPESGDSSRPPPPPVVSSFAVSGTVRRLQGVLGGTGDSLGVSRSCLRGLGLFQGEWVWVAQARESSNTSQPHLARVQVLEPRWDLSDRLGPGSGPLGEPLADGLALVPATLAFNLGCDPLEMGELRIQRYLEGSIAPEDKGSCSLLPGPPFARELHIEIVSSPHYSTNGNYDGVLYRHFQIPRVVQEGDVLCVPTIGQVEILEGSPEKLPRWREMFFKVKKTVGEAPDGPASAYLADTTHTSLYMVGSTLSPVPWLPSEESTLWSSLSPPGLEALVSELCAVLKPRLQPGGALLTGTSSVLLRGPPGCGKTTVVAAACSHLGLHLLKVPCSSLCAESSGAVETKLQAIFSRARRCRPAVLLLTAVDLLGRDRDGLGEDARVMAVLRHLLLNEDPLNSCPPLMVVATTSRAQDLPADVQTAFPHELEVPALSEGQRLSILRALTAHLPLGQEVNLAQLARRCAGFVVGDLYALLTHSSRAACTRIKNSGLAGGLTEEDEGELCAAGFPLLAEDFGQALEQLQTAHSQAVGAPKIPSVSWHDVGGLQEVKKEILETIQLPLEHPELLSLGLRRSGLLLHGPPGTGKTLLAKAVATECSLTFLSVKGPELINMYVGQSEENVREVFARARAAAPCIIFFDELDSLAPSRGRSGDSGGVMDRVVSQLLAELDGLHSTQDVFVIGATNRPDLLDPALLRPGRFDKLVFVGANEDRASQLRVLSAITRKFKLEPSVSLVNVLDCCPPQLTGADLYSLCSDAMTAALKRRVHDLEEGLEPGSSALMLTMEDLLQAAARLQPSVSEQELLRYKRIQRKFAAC
Chain of UniProt Q5JVF3 (Q5JVF3 whole entry, looked up): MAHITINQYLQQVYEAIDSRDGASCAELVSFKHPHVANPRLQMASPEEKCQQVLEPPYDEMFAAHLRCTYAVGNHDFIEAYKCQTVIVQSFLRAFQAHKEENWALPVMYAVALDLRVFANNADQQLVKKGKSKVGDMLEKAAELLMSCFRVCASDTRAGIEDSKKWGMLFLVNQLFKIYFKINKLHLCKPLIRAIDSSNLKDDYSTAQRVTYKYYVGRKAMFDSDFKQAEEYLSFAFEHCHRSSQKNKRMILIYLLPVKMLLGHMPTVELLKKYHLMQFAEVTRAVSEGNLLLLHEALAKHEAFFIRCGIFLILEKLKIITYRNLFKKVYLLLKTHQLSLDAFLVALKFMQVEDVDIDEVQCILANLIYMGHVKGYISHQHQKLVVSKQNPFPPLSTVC
Chain of UniProt P16885 (P16885 whole entry, looked up): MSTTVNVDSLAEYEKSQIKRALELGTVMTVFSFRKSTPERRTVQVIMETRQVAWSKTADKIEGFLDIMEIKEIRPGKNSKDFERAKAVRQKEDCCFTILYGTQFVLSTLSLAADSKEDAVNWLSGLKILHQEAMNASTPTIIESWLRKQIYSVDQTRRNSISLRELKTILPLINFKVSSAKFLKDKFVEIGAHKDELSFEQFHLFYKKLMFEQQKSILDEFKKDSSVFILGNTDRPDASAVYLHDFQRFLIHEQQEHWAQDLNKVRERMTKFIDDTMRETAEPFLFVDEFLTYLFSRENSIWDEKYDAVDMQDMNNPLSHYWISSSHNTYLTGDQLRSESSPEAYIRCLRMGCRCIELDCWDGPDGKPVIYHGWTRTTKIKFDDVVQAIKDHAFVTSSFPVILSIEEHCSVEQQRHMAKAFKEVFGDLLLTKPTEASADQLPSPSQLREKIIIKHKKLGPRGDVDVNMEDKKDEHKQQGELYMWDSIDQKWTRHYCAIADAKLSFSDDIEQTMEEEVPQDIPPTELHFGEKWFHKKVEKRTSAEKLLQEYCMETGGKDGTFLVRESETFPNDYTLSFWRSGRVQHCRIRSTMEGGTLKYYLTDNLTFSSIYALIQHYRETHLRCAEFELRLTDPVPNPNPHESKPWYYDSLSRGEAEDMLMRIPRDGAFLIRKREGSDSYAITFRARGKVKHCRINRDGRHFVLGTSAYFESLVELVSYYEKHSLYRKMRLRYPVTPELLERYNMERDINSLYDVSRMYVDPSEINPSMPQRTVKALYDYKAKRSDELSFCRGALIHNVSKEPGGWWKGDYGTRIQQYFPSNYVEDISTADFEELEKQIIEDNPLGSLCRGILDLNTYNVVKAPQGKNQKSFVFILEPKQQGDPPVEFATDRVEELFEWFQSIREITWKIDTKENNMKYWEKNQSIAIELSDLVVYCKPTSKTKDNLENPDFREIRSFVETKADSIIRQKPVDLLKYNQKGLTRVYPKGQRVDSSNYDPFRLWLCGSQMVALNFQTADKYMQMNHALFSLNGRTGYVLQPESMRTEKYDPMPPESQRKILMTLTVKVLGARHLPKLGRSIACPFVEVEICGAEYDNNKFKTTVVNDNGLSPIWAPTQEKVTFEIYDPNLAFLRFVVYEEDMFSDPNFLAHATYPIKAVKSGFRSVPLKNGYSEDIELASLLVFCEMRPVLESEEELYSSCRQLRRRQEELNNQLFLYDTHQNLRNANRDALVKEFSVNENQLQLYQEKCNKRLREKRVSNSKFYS
Chain of UniProt P50479 (P50479 whole entry, looked up): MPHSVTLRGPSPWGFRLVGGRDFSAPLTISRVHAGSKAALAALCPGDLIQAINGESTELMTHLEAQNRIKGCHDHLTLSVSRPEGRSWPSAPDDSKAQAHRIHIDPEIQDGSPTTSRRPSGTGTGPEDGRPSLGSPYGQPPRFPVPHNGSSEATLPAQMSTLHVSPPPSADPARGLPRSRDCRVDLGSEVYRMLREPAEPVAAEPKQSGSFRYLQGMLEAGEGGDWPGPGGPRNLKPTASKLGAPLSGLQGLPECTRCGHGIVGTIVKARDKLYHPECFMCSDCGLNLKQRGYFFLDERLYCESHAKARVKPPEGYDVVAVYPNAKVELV
Chain of UniProt Q7RTV0 (Q7RTV0 whole entry, looked up): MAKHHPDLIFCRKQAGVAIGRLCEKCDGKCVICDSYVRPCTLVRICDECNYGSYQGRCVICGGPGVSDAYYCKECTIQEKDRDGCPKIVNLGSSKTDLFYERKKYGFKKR

Target	probe-labelled cysteine peptide fold change (10 µM)	probe-labelled cysteine peptide fold change (50 µM)
PELP1_Q8IZL8_71_SAPHLPGLMCLLR (UniProt Q8IZL8)	-1.13	-0.883
PPP6C_O00743_129_QITQVYGFYDECQTK (UniProt O00743)	0.0334	0.309
PPP4C_P60510_130_QITQVYGFYDECLRK<|>PPP2CB_P62714_133_QITQVYGFYDECLRK<|>PPP2CA_P67775_133_QITQVYGFYDECLRK (UniProt P67775+P62714+P60510)	0.0312	-0.109
PLEK_P08567_295_GCVVTSVESNSNGR (UniProt P08567)	-0.14	-0.138
PCBP1_Q15365_158_AITIAGVPQSVTECVK (UniProt Q15365)	0.332	-0.0314
PPP1CC_P36873_140_IYGFYDECKR<|>PPP1CA_P62140_140_IYGFYDECKR (UniProt P62140+P36873)	0.0922	0.0296
PDSS2_Q86YH6_71_CLLSDELSNIAMQVR (UniProt Q86YH6)	-0.424	-2.09
PPP4R2_Q9NY27_30_EVCPVLDQFLCHVAK (UniProt Q9NY27)	0.0564	-0.311
PIBF1_Q8WXW3_334_CAHEEDRLER (UniProt Q8WXW3)	0.47	1.41
PLXNB2_O15031_1149_TLTETDLYCEPPEVQPPPK (UniProt O15031)	-0.174	-0.00622
PDLIM4_P50479_258_CGHGIVGTIVK (UniProt P50479)	-0.0847	-0.546
PATZ1_Q9HBE1_610_KYPCPECGSFFR (UniProt Q9HBE1)	0.149	0.151
PDIA4_P13667_555_DVLIEFYAPWCGHCK<|>PDIA3_P30101_406_DVLIEFYAPWCGHCK (UniProt P30101+P13667)	-0.287	-1.09
PLCG2_P16885_791_SDELSFCR (UniProt P16885)	-0.0321	-0.0713
PFN1_P07737_128_KCYEMASHLRR (UniProt P07737)	-0.531	-0.695
POLR2A_P24928_451_HMCDGDIVIFNR (UniProt P24928)	-0.0734	-0.107
PECAM1_P16284_109_CTVIVNNK (UniProt P16284)	0.0288	0.348
PCCB_P05166_291_DFFNYLPLSSQDPAPVRECHDPSDR (UniProt P05166)	-0.474	-0.454
PKN3_Q6P5Z2_131_QGAENMTHTCASGTPK (UniProt Q6P5Z2)	-0.00333	-0.199
PEX6_Q13608_564_HLLLNEDPLNSCPPLMVVATTSR (UniProt Q13608)	0.0661	0.052

Target	probe-labelled cysteine peptide fold change (10 µM)	probe-labelled cysteine peptide fold change (50 µM)
PINX1_Q96BK5_94_NNHLGLGATINNEDNWIAHQDDFNQLLAELNTCHGQETTDSSDKK (UniProt Q96BK5)	0.15	0.124
PHGDH_O43175_18_VLISDSLDPCCR (UniProt O43175)	-0.444	-0.677
PGK1_P00558_367+379_GCITIIGGGDTATCCAK (UniProt P00558)	0.296	-0.173
PML_P29590_140+143_ESADFWCFECEQLLCAK (UniProt P29590)	0.0944	-0.116
PDCD6IP_Q8WUM4_691_CSDIVFAR (UniProt Q8WUM4)	-0.00307	-0.0695
POLE_Q07864_600_HALEEEEKVPVEQVTNFEEVCDEIK (UniProt Q07864)	-0.247	-1.05
PLA2G4C_Q9UP65_351_KTGICASK (UniProt Q9UP65)	-0.289	-1.38
PGGT1B_P53609_162_ALQLEDGSFCAVPEGSENDMR (UniProt P53609)	-0.0186	-0.573
PGK1_P00558_316_TGQATVASGIPAGWMGLDCGPESSK (UniProt P00558)	-0.217	0.0673
PREX1_Q8TCU6_1173_DSYSECNSNR (UniProt Q8TCU6)	0.634	1.39
POFUT1_Q9H488_249_NACAMLK (UniProt Q9H488)	-0.308	-0.164
PDIA3_P30101_85+92_VDCTANTNTCNK (UniProt P30101)	-0.107	-0.048
PPP2R2D_Q66LE6_245_SFNIVDIKPANMEELTEVITAAEFHPHQCNVFVYSSSK (UniProt Q66LE6)	-0.00789	-0.502
PM20D2_Q8IYS1_14_MRPGGERPVEGGACNGR (UniProt Q8IYS1)	-0.16	-0.608
PCCA_P05165_398_INGWAVECR (UniProt P05165)	0.181	0.357
PIK3C2A_O00443_541_HLYQIEKPCK (UniProt O00443)	-0.457	-1.29
PLXNB2_O15031_1504+1506_GQPCSCWPRPDSVVLEWRPGSTAQILSDLDLTSQR (UniProt O15031)	-0.0809	-0.762
PHKA1_P46020_238_GGPQSVIHVLADEVQHCQSILNSLLPR (UniProt P46020)	0.143	-0.161
PCID2_Q5JVF3_152_VCASDTR (UniProt Q5JVF3)	0.19	0.0189
PLCB3_Q01970_360_CVELDVWK (UniProt Q01970)	0.0505	-0.317

Target	probe-labelled cysteine peptide fold change (10 µM)	probe-labelled cysteine peptide fold change (50 µM)
PDIA4_P13667_91+94_DTVLLEFYAPWCGHCK (UniProt P13667)	-0.227	-1.17
PLEKHF2_Q9H8W4_219_ICDFCYDLLSAGDMATCQPAR (UniProt Q9H8W4)	-0.498	-0.228
PITPNB_P48739_13_VVLPCSVQEYQVGQLYSVAEASK (UniProt P48739)	-0.0113	0.103
PPA1_Q15181_114_HTGCCGDNDPIDVCEIGSK (UniProt Q15181)	0.105	0.181
PCDH17_O14917_335_DLGPNPIPAHCK (UniProt O14917)	-0.0867	-0.403
PPP4C_P60510_193_KQEVPHDGPMCDLLWSDPEDTTGWGVSPR (UniProt P60510)	-0.0839	-0.279
PCBP2_Q15366_158_AITIAGIPQSIIECVK (UniProt Q15366)	0.149	-0.0185
PPP2R5A_Q15172_72_DATSNEQQELFCQK (UniProt Q15172)	0.0287	-0.096
PPWD1_Q96BP3_287_AYPTSVCFSPDGK (UniProt Q96BP3)	0.0829	0.156
POP1_Q99575_745_RSEVPCAPMPK (UniProt Q99575)	-0.238	-0.307
PDIA4_P13667_555+558_DVLIEFYAPWCGHCK<|>PDIA3_P30101_406+409_DVLIEFYAPWCGHCK (UniProt P30101+P13667)	-0.251	-1.15
PML_P29590_479+484_CSQTQCPR (UniProt P29590)	-0.494	-1.17
POLK_Q9UBT6_545_SIIGFLQAGNQALSATECTLEK (UniProt Q9UBT6)	-0.695	-0.377
PPM1E_Q8WY54_307_QEMFPHDPAEALCR (UniProt Q8WY54)	-0.144	-0.28
POLR2K_P53803_22_QQPMIYICGECHTENEIK (UniProt P53803)	-0.0834	-0.286
PLBD2_Q8NHP8_492_YNDFLHDPLSLCK (UniProt Q8NHP8)	0.0964	-0.267
PHF5A_Q7RTV0_46_ICDECNYGSYQGR (UniProt Q7RTV0)	-0.00469	-0.327
PDIA6_Q15084_291_RTCEEHQLCVVAVLPHILDTGAAGR (UniProt Q15084)	0.0625	-0.132
PPP5D1_E7EU14_47_YQECNK<|>PPP5C_P53041_139_YQECNK (UniProt P53041+E7EU14)	0.0409	-0.0811
